Measurements: PubChem BioAssay AID1159580 (chemical genetic matrix, 2015)
Hit rate of the full screen: of about 5,500 compounds, about 2,000 (36%) were called active. Inconclusive results (about 18%) are left out. No stated cut-off is given here; in the data, active means normalized growth mostly below about 0.91 (no sharp cut-off); inconclusive means no clear call, values can overlap the other calls; inactive means mostly above about 0.92. The list shows a part of the results.

Experiment: chemical genetic growth profiling, strain panel (AID 1159580);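 further: tested at 20 µM; growth read once vehicle control cultures reached saturation at 30 °C; 1 = growth at the plate median or of vehicle wells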
Conditions: S. cerevisiae deletion strains, growth OD
[1] = locus YHR030C, strain SLT2, stronger effect = lower value
[2] = locus YHR079C, strain IRE1, stronger effect = lower value
[3] = locus YJL095W, strain BCK1, stronger effect = lower value
[4] = locus YJR066W, strain TOR1, stronger effect = lower value
[5] = locus YLR113W, strain HOG1, stronger effect = lower value
[6] = locus YNL183C, strain NPR1, stronger effect = lower value
[7] = locus YOR231W, strain MKK1, stronger effect = lower value
[8] = locus YPL256C, strain CLN2, stronger effect = lower value

Measured: normalized growth

CN/C(=C\[N+](=O)[O-])NCCSCc1csc(CN(C)C)n1
inactive: [1] 1.05 | [2] 1.04 | [3] 1.06 | [4] 0.927 | [5] 1.06 | [6] 0.996 | [7] 1.07 | [8] 1.08

CC(O)(P(=O)(O)O)P(=O)(O)O
inactive: locus YAL021C, strain ccr4, stronger effect = lower value 1.03 | locus YAL026C, strain drs2, stronger effect = lower value 0.993 | locus YAL030W, strain snc1, stronger effect = lower value 0.993 | locus YBL061C, strain skt5, stronger effect = lower value 0.993 | locus YBR009C, strain hhf1, stronger effect = lower value 0.976 | locus YBR023C, strain chs3, stronger effect = lower value 0.99 | locus YBR171W, strain sec66, stronger effect = lower value 0.992 | locus YBR231C, strain swc5, stronger effect = lower value 0.992 | locus YBR279W, strain paf1, stronger effect = lower value 0.997 | locus YCL011C, strain gbp2, stronger effect = lower value 0.99 | locus YCL016C, strain dcc1, stronger effect = lower value 0.988 | locus YCL061C, strain MRC1, stronger effect = lower value 1 | locus YCL069W, strain vba3, stronger effect = lower value 0.992 | locus YCR088W, strain abp1, stronger effect = lower value 0.989 | locus YDL005C, strain med2, stronger effect = lower value 1 | locus YDL040C, strain nat1, stronger effect = lower value 0.997 | locus YDR001C, strain nth1, stronger effect = lower value 0.988 | locus YDR069C, strain doa4, stronger effect = lower value 0.978 | locus YDR137W, strain rgp1, stronger effect = lower value 1 | locus YDR159W, strain sac3, stronger effect = lower value 0.955 | locus YDR195W, strain ref2 0.93 | locus YDR297W, strain sur2, stronger effect = lower value 0.993 | locus YDR334W, strain swr1, stronger effect = lower value 0.987 | locus YDR335W, strain msn5, stronger effect = lower value 0.991 | locus YDR392W, strain spt3, stronger effect = lower value 0.868 | locus YEL003W, strain gim4, stronger effect = lower value 0.982 | locus YEL037C, strain rad23, stronger effect = lower value 0.985 | locus YEL061C, strain CIN8 (second series), stronger effect = lower value 0.982 | locus YER015W, strain faa2, stronger effect = lower value 0.999 | locus YER016W, strain bim1, stronger effect = lower value 0.979 | locus YER111C, strain swi4, stronger effect = lower value 0.989 | locus YER155C, strain BEM2 (second series), stronger effect = lower value 0.969 | locus YFR010W, strain ubp6, stronger effect = lower value 0.993 | locus YGL167C, strain pmr1, stronger effect = lower value 0.982 | locus YGL173C, strain kem1, stronger effect = lower value 0.987 | locus YGL227W, strain vid30, stronger effect = lower value 0.993 | locus YGL240W, strain doc1, stronger effect = lower value 0.982 | locus YGL253W, strain hxk2, stronger effect = lower value 0.984 | locus YHR013C, strain ard1, stronger effect = lower value 0.954 | locus YHR027C, strain rpn1, stronger effect = lower value 0.996 | [1] 0.958 | [2] 0.961 | locus YHR142W, strain chs7, stronger effect = lower value 0.998 | locus YJL092W, strain hpr5, stronger effect = lower value 0.987 | locus YJL095W, strain BCK1 (second series), stronger effect = lower value 0.994 | [3] 0.995 | locus YJL115W, strain asf1, stronger effect = lower value 0.986 | locus YJL129C, strain trk1, stronger effect = lower value 0.989 | locus YJL154C, strain vps35, stronger effect = lower value 0.986 | locus YJL164C, strain tpk1, stronger effect = lower value 1 | locus YJL166W, strain qcr8, stronger effect = lower value 0.996 | locus YJL187C, strain SWE1, stronger effect = lower value 1 | [4] 0.93 | locus YKL160W, strain elf1, stronger effect = lower value 1.03 | locus YKR026C, strain gcn3, stronger effect = lower value 0.993 | locus YKR091W, strain srl3, stronger effect = lower value 0.995 | locus YLL001W, strain dnm1, stronger effect = lower value 0.98 | locus YLL026W, stronger effect = lower value 0.996 | locus YLL041C, strain sdh2, stronger effect = lower value 0.994 | locus YLR027C, strain aat2, stronger effect = lower value 0.999 | [5] 0.976 | locus YLR221C, strain rsa3, stronger effect = lower value 1.02 | locus YLR258W, strain gsy2, stronger effect = lower value 0.982 | locus YLR262C, strain YPT6 (second series), stronger effect = lower value 1 | locus YLR320W, strain mms22, stronger effect = lower value 0.983 | locus YLR342W, strain FKS1, stronger effect = lower value 1 | locus YLR357W, strain rsc2, stronger effect = lower value 0.981 | locus YLR370C, strain arc18, stronger effect = lower value 0.996 | locus YLR384C, strain iki3, stronger effect = lower value 0.995 | locus YML120C, strain ndi1, stronger effect = lower value 1.01 | locus YMR058W, strain fet3, stronger effect = lower value 0.998 | locus YMR125W, strain sto1, stronger effect = lower value 0.979 | locus YMR129W, stronger effect = lower value 0.994 | locus YMR205C, strain PFK2, stronger effect = lower value 0.967 | locus YMR231W, strain pep5, stronger effect = lower value 0.993 | locus YNL071W, strain lat1, stronger effect = lower value 0.993 | [6] 0.929 | locus YNL209W, strain ssb2, stronger effect = lower value 0.994 | locus YNL248C, strain rpa49, stronger effect = lower value 1.01 | locus YNL322C, strain KRE1 (second series), stronger effect = lower value 1 | locus YNR049C, strain mso1, stronger effect = lower value 0.985 | locus YOR001W, strain rrp6, stronger effect = lower value 1.02 | locus YOR070C, strain gyp1, stronger effect = lower value 0.992 | locus YOR080W, strain dia2, stronger effect = lower value 0.997 | locus YOR083W, strain WHI5, stronger effect = lower value 1.03 | locus YOR106W, strain vam3, stronger effect = lower value 1.02 | [7] 0.972 | locus YOR265W, strain rbl2, stronger effect = lower value 0.989 | locus YOR270C, strain vph1, stronger effect = lower value 0.99 | locus YOR290C, strain snf2, stronger effect = lower value 0.916 | locus YPL051W, strain arl3, stronger effect = lower value 1.01 | locus YPL078C, strain atp4, stronger effect = lower value 1.01 | locus YPL106C, strain sse1, stronger effect = lower value 0.985 | locus YPL240C, strain hsp82, stronger effect = lower value 0.983 | [8] 0.921
